Among the data in PubChem BioAssay are growth inhibition, inhibition and outcome values, retold here.

Unmarked numbers belong to inactive results. For some of these results: Potency and affinity values are given separately. Active and inactive are the calls of the source. Unless noted, the rule behind the calls is not given here.

By inhibition is commonly meant the drop in the measured response relative to a control, in per cent.

A short description of test [1]: antimalarial activity against Dd2 strain (AID 2302;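 active = growth inhibition above 50% at the single 2 µM test dose, taken to imply half-maximal potency below 2 µM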;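 note: 0% = DMSO untreated growth and 100% = chloroquine plus artemisinin killed control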). The following applies: P. falciparum Dd2 in RBCs, LDH growth readout, 72 h; at 2 µM; active compounds read high.
Test [2] is described as follows: human hepatoma cell viability loss – ATP luminescence, cytotoxicity control for P. falciparum antimalarial project, primary screen (AID 2303;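 active = inhibition above 50%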;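 note: 0% = DMSO wells and 100% = digitonin-killed cells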). The following applies: HepG2 viability, 24-48 h, at 10 µM, active compounds read high.
Test [3] has as its target L-lactate dehydrogenase (Plasmodium falciparum (isolate CDC / Honduras)) (UniProt Q27743). The test is described as follows: PfLDH activity inhibition – cell lysate, 3D7 strain, counter-screen for P. falciparum growth inhibition project (AID 2304).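 Note: 0% = vehicle and 100% = reference inhibitor.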 The following applies: P. falciparum 3D7 crude extract, LDH APAD/NBT absorbance; at 2 µM; active compounds read high. (In general: The purpose of a counterscreen is to sort out artefacts and off-target activity.)

Test [4] in a line: inhibition of 3D7 malaria parasite growth – strain 3D7 (AID 2306).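 Note: 0% = DMSO wells and 100% = chloroquine plus artemisinin control wells.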 The following applies: P. falciparum 3D7 erythrocytic growth, LDH absorbance, 72 h; at 2 µM; active compounds read high.
Test [5] addresses Calcium-dependent protein kinase 1 (Plasmodium falciparum (isolate 3D7)) (UniProt P62344). The test is described as follows: PfCDPK1 kinase inhibitors, biochemical, TCAMS library (AID 1159585; cut-off not given, nearly all actives have IC50 up to about 0.98 µM;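 note: inhibitors leave more ATP so luminescence rises with inhibition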). The following applies: recombinant PfCDPK1, Kinase-Glo ATP depletion luminescence. (In general: Kinase-Glo reads ATP consumption through a luciferase reaction.)
Test [6] concerns the target Plasmodium falciparum protein kinase 6 (PK6, PF3D7_1337100) (UniProt Q8IDW1). Kind of test: PfPK6 kinase inhibitors, biochemical, TCAMS library (AID 1159586). The following applies: recombinant PfPK6, Kinase-Glo ATP depletion luminescence.
Test [7] has as its target Protein kinase 7 (PK7), Plasmodium falciparum 3D7 (PF3D7_0213400) (UniProt Q7YTF7). Kind of test: inhibition of Plasmodium PK7 catalytic activity – biochemical, TCAMS antimalarial set, Kinase-Glo luminescence (AID 1159587). The following applies: recombinant PfPK7, Kinase-Glo ATP depletion luminescence.
The target in test [8] is Calcium-dependent protein kinase 4 (Plasmodium falciparum (isolate 3D7)) (UniProt Q8IBS5). The test is described as follows: PfCDPK4 kinase inhibitors, biochemical, TCAMS library (AID 1159588; cut-off not given, nearly all actives have IC50 up to about 0.91 µM). The following applies: recombinant PfCDPK4, Kinase-Glo ATP depletion luminescence.
Sequence of Calcium-dependent protein kinase 4 (Plasmodium falciparum (isolate 3D7)) (Q8IBS5 whole entry, looked up): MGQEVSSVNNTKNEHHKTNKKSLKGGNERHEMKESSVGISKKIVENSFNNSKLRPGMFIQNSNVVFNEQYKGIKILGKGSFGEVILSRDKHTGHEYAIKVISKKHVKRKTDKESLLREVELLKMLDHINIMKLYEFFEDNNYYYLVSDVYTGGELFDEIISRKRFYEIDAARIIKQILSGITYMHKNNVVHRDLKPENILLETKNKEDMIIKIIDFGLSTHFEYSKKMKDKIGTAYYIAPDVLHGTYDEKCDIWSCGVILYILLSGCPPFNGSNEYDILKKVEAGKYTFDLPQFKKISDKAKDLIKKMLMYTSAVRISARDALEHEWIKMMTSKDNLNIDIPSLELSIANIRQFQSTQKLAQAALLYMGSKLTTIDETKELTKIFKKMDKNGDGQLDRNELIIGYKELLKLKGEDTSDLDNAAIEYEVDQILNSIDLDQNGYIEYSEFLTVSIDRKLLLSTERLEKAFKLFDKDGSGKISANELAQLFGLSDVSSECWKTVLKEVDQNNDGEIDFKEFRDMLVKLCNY

Sequence of Protein kinase 7 (PK7), Plasmodium falciparum 3D7 (PF3D7_0213400) (Q7YTF7 1-343): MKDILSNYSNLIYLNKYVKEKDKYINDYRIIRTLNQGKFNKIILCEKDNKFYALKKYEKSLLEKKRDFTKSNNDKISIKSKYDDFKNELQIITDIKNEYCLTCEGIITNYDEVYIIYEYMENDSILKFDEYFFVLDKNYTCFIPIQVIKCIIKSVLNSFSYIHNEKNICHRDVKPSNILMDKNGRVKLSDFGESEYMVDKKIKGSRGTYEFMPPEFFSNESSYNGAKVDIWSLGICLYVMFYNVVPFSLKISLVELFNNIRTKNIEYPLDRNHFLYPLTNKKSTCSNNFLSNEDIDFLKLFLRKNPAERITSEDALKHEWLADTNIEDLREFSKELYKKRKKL
Sequence of Calcium-dependent protein kinase 1 (Plasmodium falciparum (isolate 3D7)) (P62344 whole entry, looked up): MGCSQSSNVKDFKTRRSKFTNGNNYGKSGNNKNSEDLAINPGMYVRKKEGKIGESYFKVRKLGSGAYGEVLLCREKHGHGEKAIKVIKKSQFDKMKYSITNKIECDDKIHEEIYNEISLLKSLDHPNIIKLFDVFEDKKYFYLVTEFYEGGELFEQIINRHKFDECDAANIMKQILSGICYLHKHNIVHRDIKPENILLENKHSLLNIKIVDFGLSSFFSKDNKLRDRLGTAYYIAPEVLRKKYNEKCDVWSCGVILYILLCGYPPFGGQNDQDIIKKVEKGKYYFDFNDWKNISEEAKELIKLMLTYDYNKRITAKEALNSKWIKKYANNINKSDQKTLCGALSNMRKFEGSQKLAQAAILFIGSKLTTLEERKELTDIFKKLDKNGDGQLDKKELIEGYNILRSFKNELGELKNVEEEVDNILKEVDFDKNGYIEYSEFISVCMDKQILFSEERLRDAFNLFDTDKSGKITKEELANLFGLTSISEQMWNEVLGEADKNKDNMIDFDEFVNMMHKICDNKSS
Sequence of L-lactate dehydrogenase (Plasmodium falciparum (isolate CDC / Honduras)) (Q27743 whole entry, looked up): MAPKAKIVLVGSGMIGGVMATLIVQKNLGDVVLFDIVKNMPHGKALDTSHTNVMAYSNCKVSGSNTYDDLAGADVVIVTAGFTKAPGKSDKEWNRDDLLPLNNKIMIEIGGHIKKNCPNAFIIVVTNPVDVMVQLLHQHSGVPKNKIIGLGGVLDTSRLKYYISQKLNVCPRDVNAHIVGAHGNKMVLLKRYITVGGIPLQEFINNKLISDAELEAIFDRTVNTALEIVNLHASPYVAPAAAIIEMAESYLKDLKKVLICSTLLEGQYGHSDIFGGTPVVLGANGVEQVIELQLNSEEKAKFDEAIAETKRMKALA
Sequence of Plasmodium falciparum protein kinase 6 (PK6, PF3D7_1337100) (Q8IDW1 1-305): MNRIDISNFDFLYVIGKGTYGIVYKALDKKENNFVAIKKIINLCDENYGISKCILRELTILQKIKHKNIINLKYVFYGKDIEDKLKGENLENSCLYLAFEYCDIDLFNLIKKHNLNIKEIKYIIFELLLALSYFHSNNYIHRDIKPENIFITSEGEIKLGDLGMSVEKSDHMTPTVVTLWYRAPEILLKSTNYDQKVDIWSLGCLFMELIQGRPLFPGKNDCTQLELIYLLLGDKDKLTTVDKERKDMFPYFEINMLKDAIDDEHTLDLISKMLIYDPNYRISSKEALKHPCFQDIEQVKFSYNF

For the molecule `COc1ccc(NC(=O)/C=C/c2ccccc2Cl)cc1OCCN1CCC(NCc2cccnc2)CC1`, the growth inhibition is 88% (active) in test [1] and 101% (active) in test [4]. The inhibition in test [2] is 12%; in test [3], 1%. The result in test [5], in test [6], in test [7] and in test [8] was inactive.

`Cn1nccc1C(=O)NCCNCc1ccc(-c2ccc(-c3nc4ccc(C(F)(F)F)cc4[nH]3)s2)cc1`: the growth inhibition was 99% (active) in test [1] and 101% (active) in test [4]. The inhibition is 48% in test [2] and -5% in test [3]. The result in test [5], in test [6], in test [7] and in test [8] was inactive.

Regarding `CCc1ccc(C(=O)Nc2cccc(CN3CCCN(Cc4ccc(O)cc4)CC3)c2)cc1`, the values for the growth inhibition in test [1] and in test [4] were 74% (active) and 101% (active), respectively. Moreover, the figures for the inhibition in test [2] and in test [3] were 11% and -1%, respectively. Besides, the result in test [5], in test [6], in test [7] and in test [8] was inactive.

Turning to `Cn1ncc2c3c(CCN4CCC(NCc5ccc6c(c5)NC(=O)CO6)CC4)c(Cl)cnc3ccc21`, the growth inhibition in test [1] was 92% (active); in test [4] it was 101% (active). Further, the inhibition in test [2] is 18%; in test [3], -2%. The result in test [5], in test [6], in test [7] and in test [8] was inactive.

As for `O=C(CSc1nccn1Cc1ccco1)Nc1cc(C(F)(F)F)ccc1Cl`, the figures for the growth inhibition in test [1] and in test [4] were 66% (active) and 91% (active), respectively. Moreover, the inhibition in test [2] was 9%; in test [3], -4%. For the same molecule, the outcome in test [5], in test [6], in test [7] and in test [8] was inactive.

On to `COc1ccc2nccc([C@@H](O)CN3CCC(NCc4cc5ccccc5[nH]4)CC3)c2n1`, for which the values for the growth inhibition in test [1] and in test [4] were 55% (active) and 101% (active), respectively. Besides, the inhibition in test [2] was 17%; in test [3], 3%. Besides, the result in test [5], in test [6], in test [7] and in test [8] was inactive.

In the case of `O=C1CCCN1CCCNCc1ccc(-c2cccc(-c3nc4ccc(C(F)(F)F)cc4[nH]3)c2)cc1`, the growth inhibition is 98% (active) in test [1] and 100% (active) in test [4]. Also, the inhibition in test [2] was 14%; in test [3] it was 2%. Besides, the outcome in test [5], in test [6], in test [7] and in test [8] was inactive.

`CCOC(=O)c1cc(C(=O)NCCCCN2CCC(c3ccc4c(c3OC)CCCC4)CC2)ccc1-c1ccc(C(F)(F)F)cc1`: the growth inhibition is 60% (active) in test [1] and 101% (active) in test [4]. The inhibition in test [2] was 100% (active); in test [3] it was -3%. Further, the outcome in test [5], in test [6], in test [7] and in test [8] was inactive.

As for `CS(=O)(=O)c1ccc2nc(-c3cc(-c4ccc(OCCN5CCOCC5)cc4)cnc3N)[nH]c2c1`, the figures for the growth inhibition in test [1] and in test [4] were 99% (active) and 100% (active), respectively. Moreover, the inhibition was 43% in test [2] and -4% in test [3]. The result in test [5], in test [6], in test [7] and in test [8] was inactive.

Regarding `Cc1cc(CN2C(=O)C(c3ccccc3)(c3ccccc3)N=C2N)c(C(F)(F)F)o1`, the growth inhibition in test [1] is 84% (active); in test [4] it was 97% (active). In addition, the inhibition is 11% in test [2] and 4% in test [3]. Moreover, the result in test [5], in test [6], in test [7] and in test [8] was inactive.

`Cc1nn(C)c(C)c1CN(Cc1nc(-c2cccc(Oc3ccccc3)c2)oc1C)C1CC1`: the results for the growth inhibition in test [1] and in test [4] were 98% (active) and 101% (active), respectively. Besides, the inhibition is 7% in test [2] and 0% in test [3]. Also, the outcome in test [5], in test [6], in test [7] and in test [8] was inactive.

For `COc1cc(-c2nc(-c3ccccc3)c(-c3ccccc3)[nH]2)ccc1OCCN(C)C`, the growth inhibition in test [1] is 100% (active); in test [4], 101% (active). Moreover, the inhibition in test [2] was -8%; in test [3], 5%. Moreover, the result in test [5], in test [6], in test [7] and in test [8] was inactive.

In the case of `O=C(N[C@@H](Cc1ccccc1)C(=O)NC1CCCCC1)c1ccc(O)c(-c2ccc(Cl)c(Cl)c2)c1`, the figures for the growth inhibition in test [1] and in test [4] were 99% (active) and 98% (active), respectively. Moreover, the inhibition in test [2] is -5%; in test [3], 1%. For the same molecule, the result in test [5], in test [6], in test [7] and in test [8] was inactive.

Regarding `CCC1CN2CCc3c([nH]c4ccc(OC)cc34)[C@@H]2C[C@@H]1CC1NCCc2cc(OC)c(OC)cc21` (stereo not given in full), the growth inhibition in test [1] is 21%; in test [4] it was 100% (active). Besides, the inhibition in test [2] was 17%; in test [3], -2%. Further, the result in test [5], in test [6], in test [7] and in test [8] was inactive.

In the case of `CC(=O)Nc1ccc(CN2CCc3ccc(NS(=O)(=O)c4cccc(OCc5ccc(Cl)cc5)c4)cc3CC2)s1`, the growth inhibition in test [1] is 7%; in test [4] it was 93% (active). The inhibition is 23% in test [2] and -3% in test [3]. For the same molecule, the result in test [5], in test [6], in test [7] and in test [8] was inactive.

On to `Cn1cnc(CCNC(=O)c2ccc(-c3cccc(-c4nc5ccc(F)cc5[nH]4)c3)cc2)c1`, for which the growth inhibition is 24% in test [1] and 100% (active) in test [4]. The values for the inhibition in test [2] and in test [3] were 23% and -5%, respectively. Further, the outcome in test [5], in test [6], in test [7] and in test [8] was inactive.

In the case of `CCOc1cc2c(cc1OCC)C(c1ccc(O)c(Cl)c1)NCC2` (stereo not given), the growth inhibition in test [1] and in test [4] was 98% (active) in each case. The inhibition was 6% in test [2] and 4% in test [3]. Besides, the outcome in test [5], in test [6], in test [7] and in test [8] was inactive.

Consider `Cc1cc(N[C@@H](CC(C)C)C(=O)NCCOc2ccccc2)nc(Nc2ccccc2)n1`, for which the growth inhibition in test [1] was 9%; in test [4], 93% (active). In addition, the inhibition in test [2] is 9%; in test [3], -2%. In addition, the result in test [5], in test [6], in test [7] and in test [8] was inactive.

For `CCCN(Cc1nnc(-c2cccs2)o1)C(=O)CSc1nnnn1-c1ccc(C)c(C)c1`, the growth inhibition in test [1] is 80% (active); in test [4], 96% (active). Also, the inhibition in test [2] is -7%; in test [3], 0%. Besides, the outcome in test [5], in test [6], in test [7] and in test [8] was inactive.

In the case of `Cc1cc(Nc2ccc3c(c2)CCC3)n2ncnc2n1`, the values for the growth inhibition in test [1] and in test [4] were 48% and 86% (active), respectively. For the same molecule, the inhibition is 4% in test [2] and -2% in test [3]. Further, the outcome in test [5], in test [6], in test [7] and in test [8] was inactive.
